PubChem BioAssay AID686978 (National Center for Advancing Translational Sciences (NCATS), 2013)
Out of some 420,000 compounds screened, about 64,000 (15%) were called active. Another 27% or so got no clear call; they are omitted. Calls come from the whole dose curve; as a rule, active = well fitted inhibition curve with a large enough effect; inconclusive = small, poorly fitted or top-dose-only effect; inactive = flat fitted curve, though single readings scatter. Not all results are given here. Where a call stands in place of a potency, no number is given.
Potency is the fitted concentration of half-maximal effect.

Assay: qHTS for Inhibitors of human tyrosyl-DNA phosphodiesterase 1 (TDP1): qHTS in cells in absence of CPT; note: nearly all actives have a fitted effect of over 55% in size
Conditions: DT40 Tdp1-/- hTDP1 cells, no CPT, ATP luminescence, 48 h; activity change, negative = growth inhibition: at 46.2 µM (top of the series)
How it was run: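 A cellular qHTS used chicken DT40 cells lacking endogenous Tdp1 but carrying stably transfected human TDP1. Compounds were applied without camptothecin, and cell growth kinetics were judged by ATP-dependent luminescence after ≥48 hr.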
With O=C(NCc1cccnc1)c1ccc(CS(=O)(=O)c2ccc(Br)cc2)o1 the Potency was 14.6 µM (active). For COCCNC(=O)c1cc2c(Br)ccc(Br)c2nc1N, the Potency was “inactive”. With CCn1c(CNS(=O)(=O)c2ccc(Cl)cc2)n[nH]c1=S the Potency was “inactive”. In the case of Cc1nc(N)[nH]c(=O)c1Oc1cccc(C(F)(F)F)c1, the Potency is reported as “inactive”. In the case of COc1ccc(C(C)NC(=O)C2CCCC2)cc1 (centres undefined), the Potency is reported as “inactive”. For CC1Cc2cc(S(=O)(=O)CCC(=O)NCc3ccc(Cl)cc3)ccc2N1C(=O)C1CC1 (centres undefined), the Potency was 4.61 µM (active). For Cc1ccnc(NS(=O)(=O)c2ccc(NC(=O)c3oc4ccccc4c3C)cc2)n1, the Potency was “inactive”. For CCCCC(NC(=O)c1cccc(Br)c1)C(=O)O (centres undefined), the Potency was “inactive”. With COCCNC(=O)CN(C(=O)CCC(=O)Nc1cc(C)on1)c1ccc(C)cc1C the Potency was “inactive”. In the case of Cc1nnnn1/C(=C\c1ccccc1)C(=O)OCC(=O)N1CC2(C)CC1CC(C)(C)C2 (centres undefined), the Potency is reported as 14.6 µM (active). In the case of COc1ccccc1Nc1nnc(SC(C)C(=O)NC2CC2)s1 (centres undefined), the Potency is reported as “inactive”. With COc1ccccc1C(=O)NCCC(=O)NN1C(=O)NC2(CCCCC2)C1=O the Potency was “inactive”. For Cc1ccc(NC(=O)Nc2cc(-c3ccccc3)nn2C)cc1Cl, the Potency was 20.6 µM (active). With c1cc(-c2nn[nH]n2)ccc1CN1CCCCC1 the Potency was “inactive”. In the case of O=C(c1c(F)cccc1Cl)N1CCN(c2ccccn2)CC1, the Potency is reported as “inactive”. In the case of CC(C)(C)NC(=O)Cn1cnc2cc([N+](=O)[O-])ccc2c1=O, the Potency is reported as “inactive”. With CCOC(=O)c1cnc(-n2nc(C)cc2C)nc1-n1nc(C)cc1C the Potency was “inactive”. With COc1ccc(CNc2nccs2)cc1 the Potency was “inactive”. In the case of O=C1c2ccccc2C(=O)N1CCC(O)C[N+](=O)[O-] (centres undefined), the Potency is reported as “inactive”. With COc1ccc(-c2n[nH]c3c2CN(C(=O)c2ccc(F)cc2)CC3)cc1 the Potency was “inactive”. With CC(C)(C)c1ccccc1NC(=O)CN1C(=O)NC2(CCCC2)C1=O the Potency was “inactive”. For CCCCC(=O)Nc1ccccc1N1CCN(c2ccc(F)cc2)CC1, the Potency was 16.4 µM (active). With COc1ccc(NC(=O)CC2SC(N3CCCCC3)=NC2=O)cc1OC (centres undefined) the Potency was “inactive”. In the case of O=C(C1=C[C@H](c2coc3ccccc3c2=O)C[C@H](OCc2ccc(CO)cc2)O1)N1CCN(Cc2ccccc2)CC1, the Potency is reported as 18.4 µM (active). With COc1ccc(CCNC(=O)CCNS(=O)(=O)c2cc(Br)cnc2N)cc1OC the Potency was “inactive”. In the case of Cc1csc(SCC(=O)Nc2sccc2C#N)n1, the Potency is reported as “inactive”. For Cc1ccc(C(=O)CSc2nc3ccccc3c(=O)n2N)o1, the Potency was “inactive”. With Cn1c(=O)c2c(nc(Oc3ccc(C#N)cc3)n2Cc2ccc(Cl)cc2Cl)n(C)c1=O the Potency was “inactive”. In the case of Cc1oc(CC(C)C)c(CN2CCCC2)c1C(=O)O, the Potency is reported as “inactive”. With Cn1c2ccccc2c2cc(/C=C(\NC(=O)c3ccccc3)C(=O)NCC(=O)O)ccc21 the Potency was “inactive”. With COc1cccc(CNC(=O)c2ccc3c(c2)sc2nc(-c4cccc(OC)c4)cn23)c1 the Potency was 4.11 µM (active). With CCOC(=O)CC(NC(=O)C1c2ccccc2Oc2ccccc21)c1ccc(C)cc1 (centres undefined) the Potency was “inactive”. For CC1CCCCC12NC(=O)N(CC(=O)OCC(=O)NCc1ccc(F)cc1)C2=O (centres undefined), the Potency was “inactive”. With COc1ccc(CN(C)C(=O)Cc2c[nH]c3ccccc23)c(OC)c1OC the Potency was “inactive”. For Cc1ccc(S(=O)(=O)N(c2cccc(C)c2)C2CCS(=O)(=O)C2)cc1 (centres undefined), the Potency was “inactive”. With COc1cc(CNC2CCCC2)c(Br)cc1OCc1ccccc1 the Potency was 16.4 µM (active). In the case of CCC(Oc1ccccc1)C(=O)OCC(=O)Nc1c(C)nn(-c2ccccc2)c1C (centres undefined), the Potency is reported as “inactive”. For COc1cc(CNCc2ccc(OC)c3ccccc23)cc(OC)c1OC, the Potency was 11.6 µM (active). For CCOc1ccc(N2C(=O)CSC2=NC#N)cc1, the Potency was “inactive”. In the case of Cc1ccc(-c2csc(C(C#N)=C(O)CN3CCN(C(=O)c4ccco4)CC3)n2)cc1, the Potency is reported as “inactive”. For CC(=O)c1ccc(NC(=O)Nc2ccc([N+](=O)[O-])cc2C)cc1, the Potency was 16.4 µM (active). For COc1ccc(CNS(=O)(=O)c2cc3c4c(c2)CCN4C(=O)CC3)cc1, the Potency was “inactive”. With Cn1c2c(c(=O)n(C)c1=O)C(c1ccc(O)cc1)Nc1ccccc1O2 (centres undefined) the Potency was “inactive”. With COc1ccc(CCC(=O)c2c(O)cc(OC3OC(CO)C(O)C(O)C3O[C@@H]3OC(C)C(O)C(O)C3O)cc2O)cc1O (some centres undefined) the Potency was “inactive”. For COc1ccc(-c2cc(C(=O)NC(Cc3c[nH]c4ccccc34)C(=O)O)c(C)o2)cc1OC (centres undefined), the Potency was 29.1 µM (active). For Cc1ccc(NC(=O)CCC(=O)N/N=C/c2ccco2)c(C)c1, the Potency was “inactive”. In the case of CCN1CCN(C(=O)C2CCN(S(=O)(=O)c3cc(Cl)ccc3Cl)CC2)CC1, the Potency is reported as “inactive”. With Cc1cccc(C(=O)Nc2nnc(S(=O)(=O)N3CCCCCC3)s2)c1 the Potency was “inactive”. With Cc1ccc(S(=O)(=O)N2CCN(C(=O)N3CCOCC3)CC2)c(C)c1 the Potency was “inactive”. In the case of NC(=O)C1CCN(C(=O)c2cccc(NC(=O)c3nsc4ccccc34)c2)CC1, the Potency is reported as 16.4 µM (active). For COC(=O)Nc1ncc(CN2CCCCC2)s1, the Potency was “inactive”. For Cc1ccc(NC(=O)C(CC(=O)O)C2CCCO2)c(C)c1 (centres undefined), the Potency was “inactive”. With COc1ccc(CN2[C@@H](CC(=O)O)c3cc(F)ccc3S2(=O)=O)cc1 the Potency was “inactive”. For COc1ccc(NC(=S)N2CCC(NC(=O)c3cccc(F)c3)CC2)cc1, the Potency was “inactive”.
